The record followed here is PubChem BioAssay (NCI).

Values joined by “and” are separate entries in the source; they are usually repeats but may differ in a detail not shown here. Equal values may be shown once. Compounds without any hit were thinned out: in the full panel of roughly 83,000, 20% have a hit.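 48-hour exposure, single concentration, 96-well plates; percent growth endpoint where 0 means no net growth. Active: below 10.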 Active and inactive are the calls of the source.

Holding throughout (experiment): NCI-60 one-dose screen, 48 h (100 = growth as untreated, 0 = no growth, -100 = all killed)
Test [1] relates to DU-145 prostate. The conditions noted are these: 10 µM unless noted.
Test [2] deals with MALME-3M melanoma. The settings on record: 10 µM unless noted.
Test [3] relates to MDA-MB-231 breast. The conditions noted are these: 10 µM unless noted.
The test system of test [4] is RXF 393 renal. The conditions noted are these: 10 µM unless noted.
Test [5] has as its system SF-268 CNS. The conditions noted are these: 10 µM unless noted.
Test [6] deals with SF-295 CNS. The conditions noted are these: 10 µM unless noted.
Test [7] relates to SF-539 CNS. The conditions noted are these: 10 µM unless noted.
The test system of test [8] is UACC-257 melanoma. The settings on record: 10 µM unless noted.
Test [9] relates to M14 melanoma. The conditions noted are these: 10 µM unless noted.
Test [10] deals with HCT-15 colon. The conditions noted are these: 10 µM unless noted.
Test [11] relates to HT29 colon. The settings on record: 10 µM unless noted.
Test [12] relates to SNB-75 CNS. The conditions noted are these: 10 µM unless noted.
Test [13] has as its system SNB-19 CNS. The settings on record: 10 µM unless noted.
Test [14] has as its system U251 CNS. The settings on record: 10 µM unless noted.
The subject of test [15] is PC-3 prostate. The conditions noted are these: 10 µM unless noted.
In test [16] the test system is SK-MEL-5 melanoma. The conditions noted are these: 10 µM unless noted.
Test [17] deals with UACC-62 melanoma. The settings on record: 10 µM unless noted.
The test system of test [18] is LOX IMVI melanoma. The settings on record: 10 µM.
Test [19] deals with SK-MEL-28 melanoma. The conditions noted are these: 10 µM unless noted.
Test [20] deals with K-562 leukemia. The settings on record: 10 µM unless noted.

As to `CC(=O)OC1CC2CCC1(C)C2(C)C` (stereo not drawn), the growth in test [1] was 110% (inactive); in [2] it was 98.7% (inactive); in test [3] it was 101% (inactive); in test [4], 114% (inactive); in test [5], 104% (inactive); in [6], 94.5% (inactive). For the same molecule, the growth in [7] is 104% (inactive); in test [8], 99.6% (inactive); in test [9] it was 106% (inactive); in test [10], 98.9% (inactive); in test [11], 96% (inactive); in test [12], 93.5% (inactive). For the same molecule, the growth in [13] is 103% (inactive); in test [14], 103% (inactive); in [15], 93.2% (inactive); in test [16] it was 106% (inactive); in test [17], 92.6% (inactive); in [18] it was 101% (inactive). Also, the growth in test [19] was 105% (inactive).

Regarding `CCCCCCCCCCCCCCCc1ccc(C(=O)C[n+]2ccccc2)cc1`, the growth is -97.6% (active) in [1]; -81.6% (active) in [20]; -53.8% (active) in test [3]; -87% (active) in [5]; -74.8% (active) in [6]; -98.4% (active) in test [7]. Besides, the growth in test [8] was -76.3% (active); in [9], -90.4% (active); in test [10] it was -48.6% (active); in test [11], -39.3% (active); in [12] it was -55% (active); in test [13], -84.1% (active). For the same molecule, the growth in test [14] is -42.2% (active); in test [15] it was -90.7% (active); in [16], -31.6% (active); in test [17], -27.6% (active); in [18], -55.9% (active).

Regarding `CC1=CC[C@@H]2[C@@H](CC[C@@]2(C)O)C(C)(C)[C@H]1CC[C@@H]1[C@@]2(C)CCC(=O)C(C)(C)O[C@@H]2CC[C@]1(C)O`, in test [17], the growth is -76.1% [100 µM] (active) and -100% [100 µM] (active).

Take `CCCCCCCCCCCCSC(=N)N`: the growth in test [1] was 42.8% (inactive); in test [20] it was -40.8% (active); in [3], -30.1% (active); in test [4] it was 21.5% (inactive); in test [5] it was 67.8% (inactive); in [7] it was 74.9% (inactive). Moreover, the growth in [8] was 14% (inactive); in test [10], -21.4% (active); in [11] it was -64.4% (active); in [12] it was 8.5% (active); in [13], 69% (inactive); in test [14], -10.1% (active). In addition, the growth in test [15] is 33% (inactive); in [16], 38.5% (inactive); in [17] it was 107% (inactive); in test [18] it was -70.8% (active); in [19], 52.7% (inactive).

For `Nc1cccc2cccc([N+](=O)[O-])c12`, the growth in test [1] is 118% (inactive); in test [2], 111% (inactive); in test [4] it was 110% (inactive); in [5], 109% (inactive); in test [6] it was 95.6% (inactive); in test [7], 113% (inactive). Moreover, the growth was 100% (inactive) in [8]; 107% (inactive) in test [9]; 105% (inactive) in test [10]; 106% (inactive) in [11]; 81.8% (inactive) in [12]; 102% (inactive) in [13]. Moreover, the growth in test [15] was 103% (inactive); in [17], 98.9% (inactive); in test [18] it was 105% (inactive); in test [19], 96.4% (inactive).

As to `CC1=CC(=NC(=O)CBr)C=C/C1=N\S(=O)(=O)c1ccccc1`, the growth was 76.8% (inactive) in test [1]; 21.9% (inactive) in test [2]; 67.5% (inactive) in [3]; 82.4% (inactive) in [4]; 64.8% (inactive) in test [5]; 91.6% (inactive) in test [7]. Moreover, the growth in test [9] is 72.8% (inactive); in test [10], 36.6% (inactive); in test [11] it was 39.9% (inactive); in test [12] it was 67.6% (inactive); in test [13], 98.2% (inactive); in test [15], 77.5% (inactive). In addition, the growth in [16] is 57.1% (inactive); in test [17], 66.7% (inactive); in test [18], 9.2% (active); in test [19], 73.1% (inactive).

In the case of `CC1(C)CCC2(C(=O)O)C(O)CC3(C)C(=CCC4C5(C)CCC(OC6OCC(O)C(O)C6OC6OCC(O)C(O)C6OC6OCC(O)C(OC7OC(CO)C(O)C(O)C7O)C6O)C(C)(C)C5CCC43C)C2C1` (stereo not drawn), the growth in test [17] was 97.8% [100 µM] (inactive) and 5.39% [100 µM] (active).

Turning to `C1=C(c2ccccc2)c2ccccc2C1`, the growth was 109% (inactive) in test [1]; 88.3% (inactive) in test [20]; 106% (inactive) in [4]; 96.6% (inactive) in test [5]; 91% (inactive) in test [6]; 99.5% (inactive) in test [7]. For the same molecule, the growth in test [8] is 133% (inactive); in test [9], 92.2% (inactive); in test [10], 87.6% (inactive); in [11] it was 105% (inactive); in test [12] it was 90.9% (inactive); in test [14] it was 108% (inactive). Also, the growth in [15] was 82.6% (inactive); in test [16], 108% (inactive); in test [18], 89.7% (inactive); in [19] it was 116% (inactive).
